Jurkat NFkB inh – inhibitors of the PMA/ionomycin-induced NF-kB reporter in Jurkat cells. inhibition, % at 4 µM. PMA/ionomycin-induced NF-kB luciferase reporter, luminescence. 0.53% of 330,000 active; in the data active = inhibition above about 50%
Gli-Sufu antag – Gli-Sufu pathway antagonism; Sufu-KO-LIGHT fibroblasts, Gli luciferase reporter luminescence; 0.74% of 340,000 active; inhibition, % at 5 µM;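 active = inhibition above about 55%, limit read from the data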;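 note: 0% = DMSO-treated cells and 100% = wells with medium but no cells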
697 NFkB inh – inhibitors of the PMA/ionomycin-induced NF-kB reporter in 697 B cells; 697 B-cell NF-kB luciferase reporter, 16 h; inhibition, % at 4 µM; AID 435022; 0.33% of 330,000 active; in the data active = inhibition above about 35%
KLF5 inhibitor – suppresses KLF5 promoter-driven expression | DLD-1 KLF5 promoter-luciferase reporter, luminescence | inhibition, % at 5 µM | 0.23% of 290,000 active | AID 1700;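 active = inhibition above a per-plate limit of that plate's mean compound inhibition plus 3 SD, cut at about 60% in these data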;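 note: 0% = DMSO wells and 100% = LY294002 at 200 µM; higher means less KLF5 promoter-driven luciferase light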
Mdm2 MdmX PPI – inhibitors of human Mdm2/MdmX interaction | inhibition, % at 8 µM | O15151+Q00987 | 3% of 330,000 active | SaOS-2 split-luciferase Mdm2/MdmX complementation, luminescence | AID 485346;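 active = inhibition of at least 50% at 8 µM in the primary screen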
aSyn 5UTR inh – 5' untranslated region of α-synuclein, MLPCN primary screen; 0.82% of 300,000 active; inhibition, % (tested at 7.5 µM); AID 1813; alpha-synuclein 5'UTR reporter, inhibitor activity; in the data active = inhibition above about 60%;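 note: H4 neuroglioblastoma cells stably carrying SNCA 5'UTR luciferase fusion; 0% = DMSO wells and 100% = positive control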
Mdm2 MdmX conf – human Mdm2/MdmX binding inhibition, confirmed | 55% of 10,000 active | shares compounds with Mdm2 MdmX PPI | luminescent assay | inhibition, % at 8 µM | AID 489028; in the data active = inhibition above about 40%
FLuc counter – counter-screen for Mdm2/MdmX inhibitors: full-length luciferase | 77% of 6,200 active | SaOS-2 full-length luciferase counterscreen, luminescence | shares compounds with Mdm2 MdmX PPI | inhibition, % at 8 µM;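 active = mean inhibition at 8 µM reaching about 37%, which flags the compound as non-specific, limit read from the data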;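 note: p53-null SaOS-2 cells with luciferase driven by a doxycycline-inducible promoter; compound on cells about two nights before reading with doxycycline added after day one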
Active calls of the source: *; ? = inconclusive; · = no result shown. In the library only some 4.1% were active in any assay of this set; here they are far more common.

SMILES | Jurkat NFkB inh | Gli-Sufu antag | 697 NFkB inh | KLF5 inhibitor | Mdm2 MdmX PPI | aSyn 5UTR inh | Mdm2 MdmX conf | FLuc counter
O=C(Oc1c(-c2ccccc2)c(=O)n2c3c(cccc13)CC2)c1ccc(F)cc1 | -12.9 | -4.5 | -16.7 | -8.1 | 54.5* | 8.6 | 17.3 | ·
CN(C)CCC(C(=O)c1ccccc1)c1ccccn1 (stereo not given) | · | 1.3 | · | · | · | · | · | ·
CCCCNc1ccc(C(CC(N)=O)NC(=O)Cc2ccc(Br)cc2)cc1[N+](=O)[O-] (stereo not given) | 29.5 | 2.5 | -2.8 | · | 86.6* | -10.0 | 60.2* | 53.1*
Cc1ccc(N=c2c([N+](=O)[O-])nn(-c3ccc4c(c3)OCCO4)n2O)c(Cl)c1 | 29.6 | · | 6.9 | -20.6 | 40.4 | 50.7 | · | ·
CN(C)CC(CCCCC(CN(C)C)C(=O)c1ccccc1)C(=O)c1ccccc1 (stereo not given) | -39.4 | 6.0 | -35.4 | -33.9 | 56.0* | 1.6 | 43.3* | 53.7*
NC(=S)N/N=C/c1c(O)ccc2ccccc12 | 12.9 | 9.1 | -17.6 | -3.6 | 50.5* | 40.8 | 35.5 | 44.8*
Cc1ccc(F)cc1NC(=O)CSc1nc(Nc2ccccc2)nc(N2CCOCC2)n1 | 6.2 | 11.9 | -12.4 | -22.0 | 74.3* | 51.1 | 17.4 | ·
CC1CCc2cc(F)cc3c(O)c(C(=O)NCC4CCCO4)c(=O)n1c23 (stereo not given) | -16.6 | 2.8 | 0.3 | 23.9 | 70.6* | 4.6 | 44.0* | 21.7
CC(=O)N(C(C)=O)n1c(C)nc2sc3c(c2c1=O)CCCC3 | 16.7 | -3.7 | 17.1 | 4.1 | 72.5* | ? | 79.5* | 45.5*
CCN(CC)c1ccc(S(=O)(=O)N2CCOCC2)cc1NC(=O)COC(=O)C1=COCCO1 | · | -14.7 | · | · | · | · | · | ·
CCCCNC(=S)N(C)/N=C/c1ccc(F)cc1 | 5.3 | -2.7 | 11.6 | -44.7 | -5.2 | -0.5 | · | ·
COc1cc(OC)cc(C(=O)Nc2ccc3c(c2)CCCN3C(=O)c2cccs2)c1 | -19.1 | 5.2 | -227.9 | 4.3 | 77.7* | 1.8 | 60.0* | 86.1*
O=C(OC(C(=O)NCc1ccccc1)c1ccccc1F)c1ccco1 (stereo not given) | 12.2 | 12.0 | 14.5 | -38.9 | 5.7 | -16.1 | · | ·
Cc1cccc(NC2=NCC(=O)N2Cc2cccs2)c1 | 11.2 | -16.5 | -8.7 | -14.1 | -1.2 | 0.8 | · | ·
Cc1cc(C)c(NC(=O)c2cccc3c2C(=O)N(C2CCCCC2)C3)c(C)c1 | 2.0 | 33.3 | 8.0 | -5.1 | 62.9* | -4.9 | -1.6 | ·
N#CCc1cc2ccc3cccc4ccc(c1)c2c34 | 10.5 | 14.1 | 9.2 | -32.7 | 7.0 | -8.0 | · | ·
O=C(NCCCCNC(=O)c1ccc(Br)cc1)c1ccc(Br)cc1 | 0.1 | 39.0 | 20.5 | -9.0 | 76.9* | 5.3 | 21.3 | ·
Cc1ccc(Cc2c(C)c(C#N)c3[nH]c4ccccc4n3c2=O)cc1 | 3.1 | 43.7 | -28.2 | -7.0 | 65.4* | 23.2 | 54.8* | 35.8
COc1ccc(/C(N)=N/OC(=O)Cc2cccs2)cc1OC | -19.5 | -33.5 | -31.0 | -44.4 | -8.5 | -21.4 | · | ·
CC/C(=N\NC(=O)CCC(=O)NCc1ccccc1)c1ccc(O)cc1 | 49.4 | -8.6 | -2.5 | -10.1 | 48.5 | -27.9 | · | ·
O=Nc1c(O)n(Cc2ccc(Cl)cc2)c2ccccc12 | -1.1 | 3.6 | 25.4 | -13.9 | 50.8* | 14.3 | 34.4 | ·
COc1cccc(/C=N/Nc2nc3ccccc3[nH]2)c1O | -73.3 | 24.0 | -180.0 | 36.3 | 61.1* | 32.7 | 40.2* | 60.6*
CN(C)C=Nc1ncc2c([nH]c3ccccc32)c1C#N | -14.9 | -48.4 | -22.3 | -20.4 | 72.4* | -112.6 | 81.8* | 23.0
O=C(O)CCn1nnc(-c2cccs2)n1 | -8.5 | -22.7 | 1.0 | -13.3 | -4.5 | 10.5 | · | ·
CCOc1ccc(/C=N/NC(=O)CNC(=O)c2ccc(S(=O)(=O)N3CCOCC3)cc2)cc1 | 13.6 | 2.1 | 3.0 | -1.5 | -13.8 | 30.0 | · | ·

Compound activity from PubChem BioAssay.
